According to PubChem BioAssay AID588405 (Sanford-Burnham Center for Chemical Genomics, 2011):
The campaign covered roughly 360,000 compounds. About 6,200 (1.7%) were called active.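 How the source made its calls: active means inhibition of at least 50% at 20 µM; inactive means the rest.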 The list comes from a sample in which actives are over-represented; it also holds similar structures and randomly drawn compounds.

Assay: Peg3 promoter-driven luciferase inhibitors, primary screen, cell-based, HeLa, luciferase luminescence (AID 588405)
Conditions: HeLa PEG-Prom luciferase reporter, overnight, at 20 µM, stronger effect = higher value

| SMILES | inhibition |
| --- | --- |
| COc1ccc(C(=O)O/N=C(\N)Cc2ccc(Cl)cc2Cl)cc1OC | 110% (active) |
| CN1CCC[C@@H]1CCO[C@](C)(c1ccccc1)c1ccc(Cl)cc1 | 14.3% (inactive) |
| COc1cc(SC)ccc1C(=O)NNC(=O)C1COc2ccccc2O1 (centres undefined) | -36.6% (inactive) |
| CC(=O)c1cccc(-c2cnc3c(NC=O)cc(-c4ccccc4Oc4ccccc4)cn23)c1 | 0.73% (inactive) |
| CC1(C(=O)Nc2ccc3c(c2)OCCO3)CCN1C(=O)Cc1cc(F)ccc1F (centres undefined) | 2.13% (inactive) |
| COc1ccc(NC(=O)C(C)SCc2ccccc2)cc1 (centres undefined) | -27.6% (inactive) |
| COc1ccccc1-c1c(C#N)c(N)nc2c1CCC2 | 8.52% (inactive) |
| CC(C)Oc1cc(F)ccc1-c1cc(C(=O)Nc2cccc(Cl)c2)[nH]n1 | -14.2% (inactive) |
| O=C(COC(=O)c1ccc(F)cc1F)Nc1ncccn1 | 22.2% (inactive) |
| NCCCNC(=S)NCCCN(Cc1ccc(Cl)cc1)c1ccc(Br)cn1 | 85.8% (active) |
| O=C(O)CC1S/C(=N\N=C/c2ccccc2O)N(c2ccc(O)cc2)C1=O (centres undefined) | -0.29% (inactive) |
| Cc1ccc(-c2nnc(-n3nnc4ccccc43)c3ccccc23)cc1 | 6.18% (inactive) |
| CCNC(=O)C1(C)CCN(C(=O)c2ccccc2)C1 (centres undefined) | -7.38% (inactive) |
| FC(F)(F)Oc1ccccc1C(c1nnnn1C1CCCCC1)N1CCN(C/C=C/c2ccccc2)CC1 (centres undefined) | -12.9% (inactive) |
| CCCNC(=O)C1(C)CCN(C(=O)c2cc(F)ccc2C)C1 (centres undefined) | -1.83% (inactive) |
| Cc1ccc(-c2nc3ccccc3[nH]2)cc1NC(=O)c1sc2ccccc2c1Cl | 50.7% (active) |
| COc1ccc(C(=O)N2CCCCC2c2cc(C(=O)Nc3ccccc3)no2)cc1 (centres undefined) | 1.75% (inactive) |
| CC1CC(C)CN(CCOc2cccc3ccccc23)C1 (centres undefined) | -6.14% (inactive) |
| Cc1c(Cl)c([N+](=O)[O-])nn1Cc1ccc(C(=O)N/N=C\c2cc(Cl)ccc2O)o1 | 61.5% (active) |
| O=C(C1=C(O)C(=O)N(CCOCCO)C1c1ccccn1)c1cccs1 (centres undefined) | -2.88% (inactive) |
| CCOc1ccc2nc(/N=C/c3nc(-c4ccccc4)oc3O)sc2c1 | -127% (inactive) |
| CCOc1ncccc1C(=O)NNC(=O)c1cccc(S(=O)(=O)Nc2ccccc2OC)c1 | 6.59% (inactive) |
| OC(c1ccccc1)c1nc(/C=C/c2ccc(C(F)(F)F)cc2)cs1 (centres undefined) | 3.42% (inactive) |

| SMILES | inhibition |
| --- | --- |
| Cc1cccc(C(=O)OC(C)CN2CCN(C)CC2)c1 (centres undefined) | -101% (inactive) |
| COc1ccc(Sc2ccc(NC(=O)c3cccc(Cl)c3)cc2C#N)cc1 | 14.8% (inactive) |
| CC1(Oc2ccc(Cl)cc2)CCN(Cc2csc3ccccc23)C1 (centres undefined) | -17.9% (inactive) |
| COc1ccc(-c2nc(N)ncc2-c2ccc(Cl)cc2)c(O)c1 | 53.7% (active) |
| O=C(CCl)Nc1ccc(Sc2ccc(NC(=O)CCl)cc2)cc1 | 99.8% (active) |
| CC(=O)Nc1ccc(CNc2nc(NCCN(C)C)nc3cc(-c4ccccc4)sc23)cc1 | 97.3% (active) |
| O=C(O)CSc1c2c(nc3cc(C(=O)Nc4cccc(C(F)(F)F)c4)ccc13)CCCC2 | 13.5% (inactive) |
| CC(C)Cn1c(N)c(C(=O)COC(=O)C2CCCN2C(=O)c2cccs2)c(=O)n(C)c1=O (centres undefined) | 8.57% (inactive) |
| N#C/C(=C(/O)COC(=O)COc1ccc(Cl)cc1)c1nc2ccccc2[nH]1 | 71.2% (active) |
| COc1ccc(/C(C)=N/NC(=O)CCC(=O)Nc2ccc(Cl)cc2Cl)c(OC)c1 | -11.2% (inactive) |
| Cc1ccc2c(C(=O)CN3CCCC3)c(C)[nH]c2c1 | 7.2% (inactive) |
| COCc1cc(=O)n2[nH]c(C)c(-c3ccccc3)c2n1 | 2.19% (inactive) |
| CS(=O)(=O)N1CCCCC1c1cc(C(=O)NCc2ccccc2)no1 (centres undefined) | -14.8% (inactive) |
| CCOC(=O)N1CCN(C(=O)Cn2cnc3ccccc3c2=O)CC1 | -3.74% (inactive) |
| O=C(NCC(O)c1nc2ccccc2[nH]1)c1ccc(Br)cc1 (centres undefined) | -5.63% (inactive) |
| CCOC(=O)C1CCCN(C(=O)c2cccc3ccccc23)CC1 (centres undefined) | 10.3% (inactive) |
| Cc1cccc(NC(=O)CSC(N)=O)c1C | 1.28% (inactive) |
| CC1(C(=O)NS(=O)(=O)c2ccc(C#N)cc2)CCN1C(=O)c1ccc(C2CCCCC2)cc1 (centres undefined) | -8.94% (inactive) |
| CCOc1ccc(CCN2C(=O)c3cccnc3C2=O)cc1OCC | -9.6% (inactive) |
| O=C(Nc1cccc(F)c1)NC1CCCCCCC1 | -273% (inactive) |
| OC[C@@H]1CN(Cc2ccc(F)cc2)C[C@H](n2cnc3c(NC4CCCC4)ncnc32)O1 | 12.2% (inactive) |
| COc1ccc(OC)c(NC(=O)C2(C)CCN2C(=O)Cc2ccccc2)c1 (centres undefined) | 0.38% (inactive) |
| CCCNC(=O)C1(C)CCN(C(=O)c2ccc(F)cc2Cl)C1 (centres undefined) | 1.51% (inactive) |

| SMILES | inhibition |
| --- | --- |
| CN(Cc1cccs1)C(=O)CN1C(=O)c2ccccc2S1(=O)=O | -42.7% (inactive) |
| COc1ccc(C(C)(NC(C)=O)c2nc(-c3ccc(S(C)(=O)=O)cc3)cs2)cc1 (centres undefined) | 7.41% (inactive) |
| CCCCSc1[nH]c(=O)c(C(=O)OCC)cc1C#N | 3.02% (inactive) |
| COc1cccc2sc(N(CCCN(C)C)C(=O)C(c3ccccc3)c3ccccc3)nc12 | 99.4% (active) |
| CCCCNC(=O)c1nc(C2CCN(S(=O)(=O)c3ccc(F)c(F)c3)CC2)oc1-c1cccc(C(F)(F)F)c1 | 13.3% (inactive) |
| CN1C[C@@H](CO)O[C@@H](n2cnc3c(N4CCN(CCO)CC4)ncnc32)C1 | 8.41% (inactive) |
| COc1ccccc1NC(=O)Nc1nc(CC(=O)Nc2ccccc2F)cs1 | 4.34% (inactive) |
| CCCCC(=O)N/N=C(\C)CC(=O)Nc1cc(Cl)ccc1OC | 93.5% (active) |
| Nc1cccc(S(=O)(=O)Nc2ccc(SC(F)F)cc2)c1 | 8.83% (inactive) |
| CNC(=O)c1cccc2nc3ccccc3nc12 | 6.22% (inactive) |
| Nc1cc(=O)c2[nH]cnc2[nH]1 | -0.63% (inactive) |
| CN(C)CCCn1c(=O)n(Cc2ccccc2)c(=O)c2c3c(sc21)CCCCC3 | 89.8% (active) |
| CC1(c2ccccc2)CC(C)(C)N(C(=O)c2cc([N+](=O)[O-])cc([N+](=O)[O-])c2)c2ccccc21 (centres undefined) | 16.3% (inactive) |
| CCOc1ccc(N(CC(=O)NCC2CCCO2)S(=O)(=O)c2ccc(C)cc2)cc1 (centres undefined) | 14.4% (inactive) |
| COc1ccc(OCC(O)CNCCNc2nccc(C(F)(F)F)n2)cc1 (centres undefined) | 1.34% (inactive) |
| O=C(CCN1C(=O)[C@@H]2Cc3ccccc3CN2C1=O)NCc1ccccc1 | 4.93% (inactive) |
| CCCN1CCn2c3c(c4cc(Br)ccc42)CCCC31 (centres undefined) | -52.1% (inactive) |
| CCCc1cc(=O)n2[nH]c(C)c(-c3ccc(Cl)cc3)c2n1 | 61.5% (active) |
| COc1cccc2sc3cc(NCC[C@@H]4CCCN4C)ccc3c(=O)c12 | -254% (inactive) |
| COc1cc(C(O)c2nc(-c3cnn(C)c3)cs2)ccc1F (centres undefined) | 9.83% (inactive) |
| Cn1c(=O)c2c(-c3cccc(Br)c3)c(C#N)c(N)nc2n(C)c1=O | 7.56% (inactive) |
| c1ccc2c(c1)CSc1sccc1C2=C1CCNCC1 | 33.5% (inactive) |
| CCCCC1S/C(=N/N=C/c2cccs2)NC1=O (centres undefined) | -0.95% (inactive) |

| SMILES | inhibition |
| --- | --- |
| O=C1C=C(c2ccc(Cl)cc2)C(=O)N1Nc1ccccc1 | 105% (active) |
| CCOC(=O)c1[nH]c2ccccc2c1N=C(C)N(CC)CC | 12.3% (inactive) |
| CCN1CCCC1CNC(=O)c1cc2c(=O)n(C)c3ccccc3c2n1C (centres undefined) | -10.3% (inactive) |
| O=C1c2ccccc2-c2ccccc2NC1O (centres undefined) | -8.48% (inactive) |
| O=[N+]([O-])c1ccc(CN2CC(N3CC=CC3)CS2(=O)=O)cc1 (centres undefined) | -12% (inactive) |
| Cn1c(Nc2ccc(F)cc2)nc2cc(-c3ccsc3)sc2c1=O | -53.6% (inactive) |
| Cc1cccc2cc(CN(Cc3cccs3)C(=S)NCc3ccco3)c(=O)[nH]c12 | 4.8% (inactive) |
| C[N+]1(CCNC(=O)/C=N/O)CCCCC1 | 17% (inactive) |
| CCCNC(=O)N1CCN(C(=O)NCCC)CC1 | 7.21% (inactive) |
| CCn1cc(CN2CCC(C(=O)Nc3cccc(-c4cccc(Cl)c4)c3)CC2)c(C)n1 | 105% (active) |
| CCOc1ccc(N2CC(C(=O)N/N=C/c3sccc3C)CC2=O)cc1 (centres undefined) | 13.4% (inactive) |
| CC[C@H]1CN2CCc3cc(OC)c(OC)cc3[C@@H]2C[C@@H]1C[C@H]1NCCc2cc(OC)c(OC)cc21 | 95% (active) |
| CC(C)(C)CC(=O)Nc1nc(C(N)Cc2ccc(C(F)(F)F)cc2)cs1 (centres undefined) | 102% (active) |
| CC(C)Oc1ccc(CN2CCC2(C)C(=O)NCc2ccc(C(F)(F)F)cc2)cc1 (centres undefined) | 14.4% (inactive) |
| CCN(CC)CCNC(=O)Cn1cnc2sc(C)c(S(=O)(=O)N3CCOCC3)c2c1=O | -0.66% (inactive) |
| Cc1ccc(-c2nn(C(C)(C)C)c3ncnc(N)c23)cc1 | 55.2% (active) |
| CCn1cc(CN2CCC(C(=O)Nc3cccc(-c4cccc(Cl)c4)c3)CC2)cn1 | 54.4% (active) |
| CN(Cc1ccc(C(F)(F)F)cc1)C(=O)[C@H]1O[C@@H](n2cnc3c(N)ncnc32)[C@H](O)[C@@H]1O | 6.54% (inactive) |
| Cc1ccc(/C=C(\C#N)C(=O)Nc2cccc3ncccc23)o1 | -27.1% (inactive) |
| Cc1ccc(-c2cnc(C(O)c3cc(Cl)cc(Cl)c3)[nH]2)cc1 (centres undefined) | 37.2% (inactive) |
